Experimental findings from PubChem BioAssay (NCATS) are described below.

Records with an inconclusive call do not appear. Unmarked numbers belong to inactive results. Active and inactive are the calls of the source. Calls follow the shape of the dose curve; as a rule, active = well fitted cell-killing curve with a large enough effect; inconclusive = small, poorly fitted or top-dose-only effect, or effect the other way; inactive = no such curve, though single readings can be large or run the other way.
Potency is read from the fitted curve at half-maximal effect.

The nature of the assay: Quantitative High-Throughput drug screen in 47 multiple myeloma cell lines against the NCATS MIPE library collection: L363_DSMZ cell viability assay (AID 1918984). Also: nearly all actives have a fitted effect of over 40% in size. Conditions: L363 myeloma viability, CellTiter-Glo ATP luminescence, 48 h; series mostly up to 45.8 µM; viability (% of control): at the top concentration. An excerpt:
PI: Beverly A. Mock Ph.D.
Laboratory of Cancer Biology and Genetics,
Center for Cancer Research, National Cancer Institute,
National Institute of Health, Bethesda, Maryland
Drug resistance and disease progression are common in multiple myeloma (MM) patients, underscoring the need for new therapeutic combinations. […] We hypothesized that effective combinations would reduce MYC expression and enhance p16 activity. […] These preclinical data identify potentially useful drug combinations for evaluation in drug-resistant MM and reveal potential mechanisms of combined drug sensitivity.
Described herein is the primary MIPE qHTS used to cherrypick compounds. Validated compounds were then further tested for potential synergistic activiy.
[1] Peat TJ, Gaikwad SM, Dubois W, Gyabaah-Kessie N, Zhang S, Gorjifard S, Phyo Z, Andres M, Hughitt VK, Simpson RM, Miller MA, Girvin AT, Taylor A, Williams D, D'Antonio N, Zhang Y, Rajagopalan A, Flietner E, Wilson K, Zhang X, Shinn P, Klumpp-Thomas C, McKnight C, Itkin Z, Chen L, Kazandijian D, Zhang J, Michalowski AM, Simmons JK, Keats J, Thomas CJ, Mock BA. Drug combinations identified by high-throughput screening promote cell cycle transition and upregulate Smad pathways in myeloma. Cancer Lett. 2023 Aug 1;568:216284. doi: 10.1016/j.canlet.2023.216284. Epub 2023 Jun 24. PMID: 37356470; PMCID: PMC10408729.
SEQUENCE No. (e.g., 1, 2, 3, etc.); […] (e.g., Cells, Incubation, Reagent, etc.); VALUE and DESCRIPTION.
1; Cells; 5 uL; white, solid bottom 1536-well Greiner assay plate.
2; Compounds; 23 nL; Kalypsis pin tool (Wako USA) equipped with a 1536-well pin head to transfer to the assay plates.
3; Incubation; 48 hours; 37C incubation.
4; Reagent;5uL; CellTiter Glo (Promega).
5; Detector; 425V; Luminescence; Viewlux PerkinElmer.
NOTES (numbers refer to Sequence numbers above)
1. The cell-based screening methods employed in this study were like those previously published. Briefly, the corresponding myeloma cell lines were screened in 1,536-well plates with 500 cells, 5-uL per well for inhibition of cell viability (assessed by measuring ATP levels with CellTiterGlo).
2. NCATS MIPE 4.0 library of approved and investigational drugs were added using the Kalypsis pin tool. Wells treated with DMSO only for 100% viability and media only for 0% viability were used as controls.
3. The assay plates were covered and incubated for 48 hours in a 37C, 5% CO2 incubator with controlled humidity.
4. After 48 hours, CellTilter-GloTM luminescent substrate mix (Promega) reagent was added to the assay plate and plates we incubated for 5 min at room temperature.
5. Signal was measured as median relative luminescence units on a ViewLux (PerkinElmer) multiplate reader.
[1] Heske CM, Davis MI, Baumgart JT, Wilson K, Gormally MV, Chen L, Zhang X, Ceribelli M, Duveau DY, Guha R, Ferrer M, Arnaldez FI, Ji J, Tran HL, Zhang Y, Mendoza A, Helman LJ, Thomas CJ. Matrix Screen Identifies Synergistic Combination of PARP Inhibitors and Nicotinamide Phosphoribosyltransferase (NAMPT) Inhibitors in Ewing Sarcoma. Clin Cancer Res. 2017 Dec 1;23(23):7301-7311. doi: 10.1158/1078-0432.CCR-17-1121. Epub 2017 Sep 12. PMID: 28899971; PMCID: PMC6636827.
With `CCC1=C(C)CN(C(=O)NCCc2ccc(S(=O)(=O)NC(=O)NC3CCC(C)CC3)cc2)C1=O` (stereo not given), the “viability (% of control)” value is 104%.

In the case of `COc1c(O)cc2c(c1O)[C@@H]1O[C@H](CO)[C@@H](O)[C@H](O)[C@H]1OC2=O`, the “viability (% of control)” value was 93.5%.

On to `CN(C)CCCC1(c2ccc(F)cc2)OCc2cc(C#N)ccc21` (stereo not given), for which the “viability (% of control)” value was 65.4%.

`O=P(O)(O)C(O)(Cn1ccnc1)P(=O)(O)O`: the “viability (% of control)” value was 103% [at 23.2 µM].

As for `CCCCCCCCOc1ccccc1C(=O)Nc1ccc(C(=O)OCC[N+](C)(CC)CC)cc1`, the Potency was 4.69 µM (active).

`O=C(NOCC1CC1)c1ccc(F)c(F)c1Nc1ccc(I)cc1Cl`: the Potency was 18.7 µM (active).

Consider `CC(C)c1nc(CN(C)C(=O)N[C@H](C(=O)N[C@@H](Cc2ccccc2)C[C@H](O)[C@H](Cc2ccccc2)NC(=O)OCc2cncs2)C(C)C)cs1`, for which the “viability (% of control)” value is 89.5%.

For the molecule `CC(C)(S)[C@@H](N)C(=O)O`, the “viability (% of control)” value is 113%.

In the case of `COc1cc2nc(N3CCN(C(=O)C4CCCO4)CC3)nc(N)c2cc1OC` (stereo not given), the Potency was 1.48 µM (active).

In the case of `C[C@]12CCC(=O)C=C1CC[C@@H]1[C@H]2[C@@H](O)C[C@@]2(C)[C@H]1CC[C@]2(O)C(=O)CO`, the “viability (% of control)” value was 94.1%.

Regarding `O=C1NC(=O)C(c2ccccc2[N+](=O)[O-])=C1Nc1ccc(O)c(Cl)c1`, the “viability (% of control)” value is 59.9%.

Consider `CN(C)c1ccc2nc3ccc(=[N+](C)C)cc-3sc2c1`, for which the Potency is 3.72 µM (active).

On to `O=C(CCc1ccc(O)cc1)c1c(O)cc(O)cc1O`, for which the Potency was 0.935 µM (active).

For the molecule `Oc1ccc2ccccc2c1SSc1c(O)ccc2ccccc12`, the Potency was 13.2 µM (active).

Turning to `CCOC(=O)c1c(C)n(C)c2ccc(O)cc12`, the “viability (% of control)” value was 102%.

Regarding `O=Nc1c(-c2c(O)[nH]c3cc(Br)ccc23)[nH]c2ccccc12`, the Potency was 4.69 µM (active).

Regarding `COCCCOc1ccnc(CS(=O)c2nc3ccccc3[nH]2)c1C` (stereo not given), the “viability (% of control)” value is 91.3%.

As for `CCOC(=O)C(C)Oc1cccc2c(=O)n(CC(=O)Nc3ccc4c(c3)OCCO4)ccc12` (stereo not given), the Potency is 9.35 µM (active).

For the molecule `Cc1ccc(C(=O)c2cc(O)c(O)c([N+](=O)[O-])c2)cc1`, the Potency was 16.6 µM (active).

In the case of `Nc1nc(N)c(N=O)c(OCC2CCCCC2)n1`, the Potency is 2.64 µM (active).

With `O=C(O)c1cccnc1Nc1cccc(C(F)(F)F)c1`, the “viability (% of control)” value is 104%.

In the case of `CN(C)C(=O)[C@H](O)[C@H](Cc1ccccc1)NC(=O)c1cc2cc(Cl)ccc2[nH]1`, the Potency was 2.64 µM (active).

For the molecule `CCN(CCO)CCCC(C)Nc1ccnc2cc(Cl)ccc12` (stereo not given), the “viability (% of control)” value is 86.6%.

As to `O=C(OC1C[C@H]2CC[C@@H](C1)[N+]21CCCC1)C(O)(c1ccccc1)c1ccccc1` (stereo not given in full), the “viability (% of control)” value was 91.9%.

`C[Se]CCC(N)C(=O)O` (stereo not given): the “viability (% of control)” value was 104% [at 92.2 µM].

In the case of `Cc1nc(Nc2ncc(C(=O)Nc3c(C)cccc3Cl)s2)cc(N2CCN(CCO)CC2)n1`, the Potency is 1.32 µM (active).

As for `Cc1ccc(Nc2nccc(N(C)c3ccc4c(C)n(C)nc4c3)n2)cc1S(N)(=O)=O`, the Potency was 11.8 µM (active).

Take `Clc1ccc(C(Cn2ccnc2)OCc2ccc(Sc3ccccc3)cc2)c(Cl)c1` (stereo not given): the Potency was 20.9 µM (active).

As to `Oc1ccc(OCc2ccccc2)cc1`, the “viability (% of control)” value was 99.9%.

Take `Cc1cc(=O)c2c(O)c3c(O)cc(=O)c4c3c3c(cc(O)c1c23)C(C)(C)C=4O`: the Potency was 0.743 µM (active).

For `COc1cc2c(N3CCN(C(=O)Nc4ccc(OC(C)C)cc4)CC3)ncnc2cc1OCCCN1CCCCC1`, the “viability (% of control)” value was 89.1%.

In the case of `Cc1cc(C2CCCCC2)n(O)c(=O)c1`, the Potency was 7.43 µM (active).

As to `Cc1cc(=O)oc2cc(O)ccc12`, the “viability (% of control)” value is 75.3%.

`Nc1ncn([C@H]2C[C@H](O)[C@@H](CO)O2)c(=O)n1`: the “viability (% of control)” value is 81.7%.

In the case of `O=C(c1ccccc1)c1ccc2n1CCC2C(=O)O` (stereo not given), the “viability (% of control)” value is 92.7%.

With `NC(=NCc1ccccc1)NC(=O)c1nc(Cl)c(N)nc1N`, the Potency is 23.5 µM (active).

On to `Clc1ccc(C(Cn2ccnc2)OCc2c(Cl)cccc2Cl)c(Cl)c1` (stereo not given), for which the Potency is 18.7 µM (active).

`COc1cc(Nc2c(C#N)cnc3cc(OCCCN4CCN(C)CC4)c(OC)cc23)c(Cl)cc1Cl`: the Potency was 1.66 µM (active).

On to `O=c1cc(N2CCOCC2)oc2c(-c3ccccc3)cccc12`, for which the “viability (% of control)” value was 80.8%.

With `C[C@H](Cc1ccc(O)c(O)c1)[C@@H](C)Cc1ccc(O)c(O)c1`, the Potency was 6.62 µM (active).
